CYP2C9 activ: human CYP2C9 activators, primary screen, biochemical, luminescence; activation factor at 5 µM; hit rate 1.4% among 96,000; Cytochrome P450 2C9 (Homo sapiens), P11712; recombinant CYP2C9, luciferin-H conversion; hits give high values; factor 1 = untreated enzyme, 0 = blocked;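 active = activation factor of 2 or more for CYP2C9 at a 5 µM dose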
CYP2C19 act: human CYP2C19 activators, primary screen, biochemical, luminescence; Cytochrome P450 2C19 (Homo sapiens), P33261; recombinant CYP2C19, luciferin-H EGE luminescence; hits give high values; 0 = fully inhibited enzyme, 1 = untreated enzyme; activation factor at 5 µM; 96,000 tested, under 10 active; AID 1025, 2008;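 active = activation factor of at least 2 at 5 µM in the primary screen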
Target sequence (P33261 whole entry, looked up): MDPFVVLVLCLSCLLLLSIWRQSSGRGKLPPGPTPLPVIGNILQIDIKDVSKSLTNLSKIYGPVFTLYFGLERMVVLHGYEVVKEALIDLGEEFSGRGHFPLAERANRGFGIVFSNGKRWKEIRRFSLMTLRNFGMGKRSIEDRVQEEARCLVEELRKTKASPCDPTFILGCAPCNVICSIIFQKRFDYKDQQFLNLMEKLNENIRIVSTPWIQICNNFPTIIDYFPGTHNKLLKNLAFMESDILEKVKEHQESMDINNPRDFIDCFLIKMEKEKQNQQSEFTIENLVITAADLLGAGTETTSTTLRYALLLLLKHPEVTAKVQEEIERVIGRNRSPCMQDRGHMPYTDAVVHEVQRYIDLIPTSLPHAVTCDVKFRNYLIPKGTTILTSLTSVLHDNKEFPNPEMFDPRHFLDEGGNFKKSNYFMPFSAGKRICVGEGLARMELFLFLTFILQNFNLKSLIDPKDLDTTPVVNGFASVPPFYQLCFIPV
CYP2C19 inh: blockers of cytochrome P450 2C19 activity – biochemical, luminescence, ADME assay, primary screen. CYP2C19 Supersomes, luciferin-H EGE luminescence, 30 min. inhibition, % at 5 µM. hit rate 21% among 96,000;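 active = CYP2C19 inhibition above a set limit at 5 µM in the primary screen, cut at about 50% in these data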
CYP2C9 inh: blockers of cytochrome P450 2C9 activity – biochemical, luminescence, ADME assay, primary screen. P11712. CYP2C9 Supersomes, luciferin-H conversion. inhibition, % at 5 µM. hit rate 20% among 96,000. AID 777, 2007;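 active = blocking of liver enzyme CYP2C9 beyond about 50% at 5 µM, limit read from the data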
Each line names hits and unclear results; the compound was inactive in the other large screens. Most compounds without a hit are left out; they make up all but 31% or so of the library.

COc1cccc(CNCc2ccc(SC)cc2)c1OC	CYP2C19 inh 100.3
CCCOc1c(Cl)cc(C(=O)Nc2ccc3c(c2)OCO3)cc1OCC	none
Cn1c(SCC(=O)OC2CCCCC2)nnc1-c1ccc2c(c1)OCO2	none
O=C(Nc1cccc(F)c1)C1CC(=O)N(c2ccc(Br)cc2)C1 (stereo not given)	CYP2C19 inh 63, CYP2C9 inh 63
Cc1cc(C)c(S(=O)(=O)c2ccccc2)c(OC(=O)c2c(Cl)cc(Cl)cc2Cl)n1	CYP2C19 inh 53.0
O=C(Oc1cccnc1)c1ccc(Cl)cc1	none
CCN1C(=O)c2ccccc2S(=O)(=O)c2ccc(C(=O)NCc3cccnc3)cc21	CYP2C19 inh 58, CYP2C9 inh 98
CCOC(=O)COc1ccc(S(=O)(=O)NCc2cccnc2)cc1	none
Cc1cc(C)cc(NC(=O)CSc2nnc(Cc3cccn3C)n2-c2ccc(F)cc2)c1	none
O=C1/C(=N\O)Cc2ccccc21	none
CC(C)c1nnc(NC(=O)C2c3ccccc3Oc3ccccc32)s1	none
CCOc1ccccc1NC(=O)N1CCC(NC(=O)c2ccccc2C)CC1	CYP2C9 activ 2.3
O=C(CN1CCN(c2ncccn2)CC1)NCc1ccccc1	CYP2C19 inh 61, CYP2C9 inh 92
CC(C)c1cc(-c2n[nH]c(=S)n2Cc2ccccc2)cs1	none
C(=N\Nc1nc(-c2ccccc2)cs1)/c1cccnc1	CYP2C19 inh 93, CYP2C9 inh 89
Cc1c(NC(=O)c2ccc3c(c2)OCO3)c(=O)n(-c2ccccc2)n1C	none
CCCCCn1c(=O)[nH]c2cc(C(=O)NCCN(CC)CC)ccc2c1=O	none
Cc1ccc(-c2nnn(CC(=O)Nc3cccc4cccnc34)n2)o1	none
CCOc1cc(/C=N/n2cnnc2)ccc1OCC(=O)Nc1ccccc1OC	CYP2C19 inh 54, CYP2C9 inh 70
C=C(C)C1CCC(C)=C1COC(=O)Nc1ccccc1 (stereo not given)	none
COc1cc2c(C(=O)NC3CCCCCC3)cn(C)c(=O)c2cc1OC	none
O=C(O)C1C2C=CC(C2)C1C(=O)NC(c1ccccc1)c1ccccc1 (stereo not given)	none
CCN(CC)CCC(=O)Nc1ccc2c(c1)N(C(=O)CN(CC)CC)c1ccccc1CC2	none
Cc1cccc(NC(=O)CSc2ncnc3c2oc2ccccc23)c1	CYP2C9 inh 62.7
O=C(NCc1ccncc1)C1CCN(S(=O)(=O)Cc2ccccc2)CC1	CYP2C9 inh 92
O=C1Nc2ccccc2/C1=C\c1cccn1-c1ccc(OC(F)(F)F)cc1	CYP2C9 inh 87
COc1nc(N2CCOCC2)nc(-n2cccc2)n1	none
O=C(c1ccco1)N1C(=O)c2cccc3c(S(=O)(=O)N4CCCC4)ccc1c23	none
CCOC(=O)c1[nH]c2cc(OC)c(OC)cc2c1NC(=O)c1nonc1C	none
COc1cccc(C(=O)NC2=NCCS2)c1OC	none
c1ccc(-c2cn3c4c(sc3n2)CCCC4)cc1	CYP2C19 inh 57
O=S(=O)(Nc1ccc2oc(-c3ccccc3)nc2c1)c1ccccc1	CYP2C19 inh 93, CYP2C9 inh 94
O=S(=O)(c1cc(Cl)ccc1Br)N1CCOCC1	CYP2C9 activ 2.9
CC1CCc2nc(N)c(C#N)c(-c3cccn3C)c2C1 (stereo not given)	none
CCNc1nnc(-c2ccc(C)cc2)o1	CYP2C19 inh 60.8
O=C(NNC1=C(C(=O)C(F)(F)F)CCC1)c1ccc(Br)cc1	CYP2C9 inh 69
COc1cc(C2/C(=C(/O)c3ccc(OCC(C)C)cc3)C(=O)C(=O)N2CCN(C)C)ccc1O (stereo not given)	CYP2C19 inh 67.5
NC12CC3CC(C1)CC(CO)(C3)O2	none
Fc1ccc(NCc2nnc(SCc3nnc(-c4ccccc4)o3)n2CC2CCCO2)cc1 (stereo not given)	none
COc1cccc(C(=O)Cn2c(N3CCCCC3)nc3c2c(=O)n(C)c(=O)n3C)c1	none
Cc1ccc(N(C(=O)Nc2ccccc2)C2=NCC(C)S2)cc1 (stereo not given)	CYP2C19 inh 71, CYP2C9 inh 86
CCN(CC(=O)Nc1ccccc1C(=O)OC)S(=O)(=O)c1ccc(OC)cc1	CYP2C19 inh 64.7
O=S(=O)(c1ccc(F)c(Cl)c1)N1CCCC1	CYP2C19 inh 54
CN1C(=C2C(=O)OC(C)(C)OC2=O)Sc2ccccc21	none
Cc1nn(-c2ccccc2)c(OC(=O)c2cccs2)c1S(=O)(=O)c1ccccc1	CYP2C19 inh 62, CYP2C9 inh 80
S=c1[nH]nc(-c2ccccc2)n1Cc1ccccc1	CYP2C19 inh 62
COc1cc(O)oc1C=Nc1ccc(Oc2ccccc2)cc1	none
COCCn1c(=S)[nH]c2cc(C(=O)N3CCN(c4ccc(F)cc4)CC3)ccc2c1=O	none
O=C(Nc1ccccc1F)C1CCCN(S(=O)(=O)c2cccc3cccnc23)C1 (stereo not given)	CYP2C19 inh 75.6
O=S(=O)(c1cccc(Cl)c1)N1CCCC1	none
CC(C)(C)NC(=O)C1CCCN(S(=O)(=O)c2cccc3cccnc23)C1 (stereo not given)	CYP2C9 activ 2.7
CCOc1ccccc1NC(=O)CN(c1ccc(C)cc1)S(=O)(=O)c1c(C)n[nH]c1C	CYP2C19 inh 73, CYP2C9 inh 95
CN(c1ccc(Cl)cc1)c1cc(=O)n(C)c2ccccc12	CYP2C19 inh 100, CYP2C9 inh 97
Cc1ccc[n+](CC(=O)Nc2cc(C(F)(F)F)ccc2Cl)c1	none
CCSc1ccccc1C(=O)Nc1cccc(OC)c1	none
CCn1cc(C(=O)NCCCN(C)C)c(=O)c2cc(F)c(N3CCN(C)CC3)cc21	none
Cc1cccc2sc(NC(=O)C3c4ccccc4Oc4ccccc43)nc12	CYP2C9 inh 80
CCOC(=O)c1c(C=O)c(C)n(Cc2ccccc2)c1C	CYP2C9 inh 70
CCOc1ccc(-c2n[nH]c(C)c2-c2ccccc2OC)c(O)c1	none
CC(C)OC(=O)/C(=C\c1ccc2c(c1)c1ccccc1n2C)NC(=O)c1ccccc1	CYP2C9 inh 76
O=S(=O)(NCCSc1nnnn1-c1ccccc1)c1cccs1	CYP2C19 inh 98.6
O=c1cc(N2CCCCC2)c(-c2ccccc2)nn1Cc1ccc(Cl)cc1Cl	none
CCN(CC(=O)Nc1ccc2c(c1)OCCO2)S(=O)(=O)c1cccs1	CYP2C19 inh 62.4, CYP2C9 inh 84.6
CCCCCn1c(-c2ccco2)nc2nc3ccccc3nc21	none
CCN(CCNC(=O)C1CCN(c2nnc(-n3cccc3)s2)CC1)c1ccccc1	CYP2C19 inh 82.9, CYP2C9 inh 87.2
Cn1nc(C(=O)Nc2c(-c3ccccc3)nc3sccn23)c2ccccc2c1=O	none
Cc1ccccc1NC(=O)C(C#N)Cc1cccnc1 (stereo not given)	none
COC(=O)NCCOC(=O)N(O)c1ccc(Br)cc1	CYP2C19 inh 68
O=C(CC1Oc2ccc(Cl)cc2NC1=O)NC1CCCCCC1 (stereo not given)	none
Cc1cc(C(=O)NC(C)c2ccc3c(c2)OCO3)cs1 (stereo not given)	CYP2C19 inh 90.4, CYP2C9 inh 59.8

Compound activity deposited in PubChem by Sanford-Burnham Center for Chemical Genomics.
